The results in this text go back to PubChem BioAssay (NCI).

A short description of assay [1]: NCI Yeast Anticancer Drug Screen. Data for the rad50 strain (AID 155).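 Also: 0% = growth of vehicle-only cultures of the same strain.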 Conditions: S. cerevisiae rad50 strain growth inhibition, active compounds read high. The method, boiled down:
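Vehicle-treated cultures provide the reference for the growth inhibition reported for compound-exposed, repair-deficient yeast.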

Assay [2] can be described thus: NCI Yeast Anticancer Drug Screen. Data for the mec2-1 strain (AID 157). Conditions: S. cerevisiae mec2-1 strain, active compounds read high. An outline of the steps:
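Vehicle-treated cultures served as reference for growth inhibition of compound-exposed mec2-1 yeast.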

The nature of assay [3]: NCI Yeast Anticancer Drug Screen. Data for the sgs1 mgt1 strain (AID 161).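 Also: 0% = growth of cultures given vehicle only.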 Conditions: S. cerevisiae sgs1 mgt1 strain, active compounds read high. The method, boiled down: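 Read-out: growth inhibition vs vehicle controls. Cells: mutant yeast strain deficient in DNA damage repair.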
The nature of assay [4]: NCI Yeast Anticancer Drug Screen. Data for the cln2 rad14 strain (AID 165).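 Also: 0% = growth equal to vehicle treated cultures.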 Conditions: S. cerevisiae cln2 rad14 strain, active compounds read high. The method, boiled down:
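Each compound was tested on cln2 rad14 yeast. Inhibition of growth was calculated against vehicle-exposed controls.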

A short description of assay [5]: NCI Yeast Anticancer Drug Screen. Data for the bub3 strain (AID 167). The note with it: S. cerevisiae bub3 mutant strain, active compounds read high. An outline of the steps: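 Mutant yeast screening strain plus compound; vehicle-treated cultures serve as the 0% inhibition reference.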
Assay [6] in a line: NCI Yeast Anticancer Drug Screen. Data for the mlh1 rad18 strain (AID 175). Conditions: S. cerevisiae mlh1 rad18 strain growth inhibition, active compounds read high. An outline of the steps: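 Vehicle-treated cultures served as the reference for growth inhibition in a yeast strain carrying DNA damage repair alterations exposed to each compound.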
Where [7] appears, read: at 5.0 µM (retest, dose inferred, filed as 0.5).
The mark [8] stands for this setting: at 50.0 µM (retest, dose inferred, filed as 5.0).

Compounds without any hit were thinned out: in the full panel of roughly 79,000, 15% have a hit. A number with no mark means an inactive call. Activity calls are given as the source filed them. Rule as the data show it: active = growth inhibition above about 70%; inactive = the rest.

Take `CC(=O)/C(=C/n1c(=S)[nH]c2ccc([N+](=O)[O-])cc21)C(=O)Nc1ccc(Cl)cc1`: the growth inhibition in assay [1] (setting [7]) is 1%; in assay [1] (setting [8]) it was -1%; in assay [1] (at 50.0 µM), 10.9%; in assay [2] (setting [7]) it was -9%; in assay [2] (setting [8]) it was 2%; in assay [2] (at 50.0 µM), 6.75%. In addition, the growth inhibition in assay [3] (setting [7]) is 0%; in assay [3] (setting [8]), -5%; in assay [3] (at 50.0 µM) it was 16.7%; in assay [4] (setting [7]) it was -21%; in assay [4] (setting [8]), -17%; in assay [4] (at 50.0 µM), 46.4%. Moreover, the growth inhibition in assay [5] (setting [7]) is -4%; in assay [5] (setting [8]), -2%; in assay [5] (at 50.0 µM), 15.6%; in assay [6] (setting [7]), 1%; in assay [6] (setting [8]), -2%; in assay [6] (at 50.0 µM) it was 22.3%.

Turning to `CCCCCCCCC1OC1CCCCCCCC(=O)OCC1CO1` (stereo not given), the growth inhibition in assay [1] (setting [7]) is 1%; in assay [1] (setting [8]), -11%; in assay [1] (at 50.0 µM), 3.45%; in assay [2] (setting [7]) it was 1%; in assay [2] (setting [8]), -10%; in assay [2] (at 50.0 µM), -18.7%. The growth inhibition was 1% in assay [3] (setting [7]); -10% in assay [3] (setting [8]); 8.9% in assay [3] (at 50.0 µM); 5% in assay [4] (setting [7]); 5% in assay [4] (setting [8]); 29.1% in assay [4] (at 50.0 µM). Further, the growth inhibition in assay [5] (setting [7]) was -3%; in assay [5] (setting [8]) it was -16%; in assay [5] (at 50.0 µM), -25.1%; in assay [6] (setting [7]), 25%; in assay [6] (setting [8]), -14%; in assay [6] (at 50.0 µM) it was -40.8%.

Take `Nc1ccc(Cl)c2ccccc12`: the growth inhibition in assay [1] (setting [7]) was -1%; in assay [1] (setting [8]) it was 42%; in assay [1] (at 50.0 µM), 84.2% (active); in assay [2] (setting [7]), -4%; in assay [2] (setting [8]), 20%; in assay [2] (at 50.0 µM), 76.8% (active). The growth inhibition in assay [3] (setting [7]) is -5%; in assay [3] (setting [8]), 12%; in assay [3] (at 50.0 µM), 71.2% (active); in assay [4] (setting [7]), 40%; in assay [4] (setting [8]), 26%; in assay [4] (at 50.0 µM) it was 53.5%. The growth inhibition in assay [5] (setting [7]) was 6%; in assay [5] (setting [8]), 48%; in assay [5] (at 50.0 µM), 57.9%; in assay [6] (setting [7]) it was -4%; in assay [6] (setting [8]), 33%; in assay [6] (at 50.0 µM) it was 74.5% (active).

In the case of `O=[N+]([O-])c1cnc(Sc2cncc[n+]2[O-])s1`, the growth inhibition was 99% (active) in assay [1] (setting [7]); 99% (active) in assay [1] (setting [8]); 99.5% (active) in assay [1] (at 50.0 µM); 100% (active) in assay [2] (setting [7]); 100% (active) in assay [2] (setting [8]); 99.4% (active) in assay [2] (at 50.0 µM). Also, the growth inhibition in assay [3] (setting [7]) is 99% (active); in assay [3] (setting [8]) it was 100% (active); in assay [3] (at 50.0 µM) it was 99.3% (active); in assay [4] (setting [7]), 98% (active); in assay [4] (setting [8]) it was 99% (active); in assay [4] (at 50.0 µM), 99.3% (active). Also, the growth inhibition in assay [5] (setting [7]) was 99% (active); in assay [5] (setting [8]) it was 99% (active); in assay [5] (at 50.0 µM), 99.5% (active); in assay [6] (setting [7]) it was 99% (active); in assay [6] (setting [8]) it was 99% (active); in assay [6] (at 50.0 µM), 99.5% (active).

As for `ClC(Cl)(Cl)C(NCCN1CCOCC1)c1ccccc1` (stereo not given), the growth inhibition in assay [1] (setting [7]) was 99% (active); in assay [1] (setting [8]) it was 88% (active); in assay [1] (at 50.0 µM), 80% (active); in assay [2] (setting [7]), 100% (active); in assay [2] (setting [8]) it was 99% (active); in assay [2] (at 50.0 µM), 61.7%. In addition, the growth inhibition is 100% (active) in assay [3] (setting [7]); 98% (active) in assay [3] (setting [8]); 84.5% (active) in assay [3] (at 50.0 µM); 66% in assay [4] (setting [7]); 55% in assay [4] (setting [8]); 78.8% (active) in assay [4] (at 50.0 µM). In addition, the growth inhibition was 98% (active) in assay [5] (setting [7]); 97% (active) in assay [5] (setting [8]); 66.3% in assay [5] (at 50.0 µM); 99% (active) in assay [6] (setting [7]); 98% (active) in assay [6] (setting [8]); 78.7% (active) in assay [6] (at 50.0 µM).

As for `CCOC(=O)CCC(=O)Oc1ccc2c(c1OC(=O)CCC(=O)OCC)C(=O)c1ccccc1C2=O`, the growth inhibition in assay [1] (setting [7]) was 25%; in assay [1] (setting [8]), 97% (active); in assay [1] (at 50.0 µM), 87.5% (active); in assay [2] (setting [7]), 11%; in assay [2] (setting [8]), 97% (active); in assay [2] (at 50.0 µM) it was 78.8% (active). Also, the growth inhibition in assay [3] (setting [7]) was 50%; in assay [3] (setting [8]), 98% (active); in assay [3] (at 50.0 µM) it was 83% (active); in assay [4] (setting [7]) it was 13%; in assay [4] (setting [8]), 97% (active); in assay [4] (at 50.0 µM), 66%. Moreover, the growth inhibition is 8% in assay [5] (setting [7]); 96% (active) in assay [5] (setting [8]); 60.5% in assay [5] (at 50.0 µM); 22% in assay [6] (setting [7]); 97% (active) in assay [6] (setting [8]); 95% (active) in assay [6] (at 50.0 µM).

`O=C(Nc1c(Cl)cccc1Cl)Oc1c(Br)cc(Br)cc1Br`: the growth inhibition is 77% (active) in assay [1] (setting [7]); 96% (active) in assay [1] (setting [8]); 90.3% (active) in assay [1] (at 50.0 µM); 66% in assay [2] (setting [7]); 94% (active) in assay [2] (setting [8]); 93% (active) in assay [2] (at 50.0 µM). Besides, the growth inhibition in assay [3] (setting [7]) was 27%; in assay [3] (setting [8]), 98% (active); in assay [3] (at 50.0 µM) it was 93.2% (active); in assay [4] (setting [7]) it was 25%; in assay [4] (setting [8]), 100% (active); in assay [4] (at 50.0 µM), 92.2% (active). Besides, the growth inhibition in assay [5] (setting [7]) was 58%; in assay [5] (setting [8]), 93% (active); in assay [5] (at 50.0 µM) it was 91% (active); in assay [6] (setting [7]), 64%; in assay [6] (setting [8]) it was 98% (active); in assay [6] (at 50.0 µM), 90.1% (active).

As for `CC(=O)OC(C)C1C2=C(C(=O)CC1(C)O)C(=O)c1c(ccc(-c3ccc4c(c3O)C(=O)C3=C(C4=O)C(C(C)OC(C)=O)C(C)(O)CC3=O)c1O)C2=O` (stereo not given), the growth inhibition was 21% in assay [1] (setting [7]); 94% (active) in assay [1] (setting [8]); 72.8% (active) in assay [1] (at 50.0 µM); 10% in assay [2] (setting [7]); 95% (active) in assay [2] (setting [8]); 79.6% (active) in assay [2] (at 50.0 µM). In addition, the growth inhibition in assay [3] (setting [7]) is 44%; in assay [3] (setting [8]) it was 86% (active); in assay [3] (at 50.0 µM) it was 76.5% (active); in assay [4] (setting [7]), 12%; in assay [4] (setting [8]), 67%; in assay [4] (at 50.0 µM) it was 70.8% (active). For the same compound, the growth inhibition is 13% in assay [5] (setting [7]); 85% (active) in assay [5] (setting [8]); 70.7% (active) in assay [5] (at 50.0 µM); 28% in assay [6] (setting [7]); 94% (active) in assay [6] (setting [8]); 76.7% (active) in assay [6] (at 50.0 µM).

With `CCOC(=O)Nc1cc2c(cc1Br)-c1ccccc1C2O` (stereo not given), the growth inhibition in assay [1] (setting [7]) is -1%; in assay [1] (setting [8]), -3%; in assay [1] (at 50.0 µM) it was 10%; in assay [2] (setting [7]), -3%; in assay [2] (setting [8]), 12%; in assay [2] (at 50.0 µM), -5.6%. Also, the growth inhibition in assay [3] (setting [7]) was -7%; in assay [3] (setting [8]), 1%; in assay [3] (at 50.0 µM), 10.4%; in assay [4] (setting [7]) it was -2%; in assay [4] (setting [8]), 27%; in assay [4] (at 50.0 µM), -2.85%. The growth inhibition was 68% in assay [5] (setting [7]); 95% (active) in assay [5] (setting [8]); 69.4% in assay [5] (at 50.0 µM); -2% in assay [6] (setting [7]); 7% in assay [6] (setting [8]); 18.7% in assay [6] (at 50.0 µM).

On to `O=C1C(=O)C(Cl)=C(Cl)C(Cl)=C1Cl`, for which the growth inhibition in assay [1] (setting [7]) is -3%; in assay [1] (setting [8]), 97% (active); in assay [1] (at 50.0 µM) it was 99.3% (active); in assay [2] (setting [7]) it was 7%; in assay [2] (setting [8]) it was 99% (active); in assay [2] (at 50.0 µM), 99.7% (active). Also, the growth inhibition in assay [3] (setting [7]) was 1%; in assay [3] (setting [8]), 95% (active); in assay [3] (at 50.0 µM) it was 99.5% (active); in assay [4] (setting [7]), -12%; in assay [4] (setting [8]), 98% (active); in assay [4] (at 50.0 µM), 98.5% (active). Further, the growth inhibition in assay [5] (setting [7]) is -25%; in assay [5] (setting [8]) it was 97% (active); in assay [5] (at 50.0 µM), 99.3% (active); in assay [6] (setting [7]), -7%; in assay [6] (setting [8]), 98% (active); in assay [6] (at 50.0 µM) it was 99.1% (active).
